Screen size: about 5,500 compounds; about 2,000 (36%) were called active. Not shown: some 18% with an inconclusive outcome. Rule as the data show it: active = normalized growth mostly below about 0.91 (no sharp cut-off); inconclusive = no clear call, values can overlap the other calls; inactive = mostly above about 0.92. This is one part of the list.
Test: chemical genetic growth profiling, strain panel (AID 1159580);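 also: tested at 20 µM; growth read once vehicle control cultures reached saturation at 30 °C; 1 = growth at the plate median or of vehicle wells; lower values mean less growth of the strain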
Conditions: growth OD

Measured: normalized growth

O=C(O)COc1ccc(Cl)cc1Cl
inactive: S. cerevisiae deletion strains, locus YJR043C, strain POL32, stronger effect = lower value 1.02 | S. cerevisiae deletion strains, locus YJR075W, strain HOC1, stronger effect = lower value 1.02 | S. cerevisiae deletion strains, locus YKL009W, strain mrt4, stronger effect = lower value 1.04 | S. cerevisiae deletion strains, locus YKL068W, stronger effect = lower value 1.01 | S. cerevisiae deletion strains, locus YKL085W, strain MDH1 (second series), stronger effect = lower value 1.01 | S. cerevisiae deletion strains, locus YKL085W, strain MDH1, stronger effect = lower value 1.01 | S. cerevisiae deletion strains, locus YKL160W, strain elf1, stronger effect = lower value 0.996 | S. cerevisiae deletion strains, locus YKL190W, strain CNB1, stronger effect = lower value 1.02 | S. cerevisiae deletion strains, locus YKR001C, strain vps1, stronger effect = lower value 1.04 | S. cerevisiae deletion strains, locus YKR026C, strain gcn3, stronger effect = lower value 0.988 | S. cerevisiae deletion strains, locus YKR091W, strain srl3, stronger effect = lower value 0.999 | S. cerevisiae deletion strains, locus YLL001W, strain dnm1, stronger effect = lower value 1 | S. cerevisiae deletion strains, locus YLL026W, stronger effect = lower value 0.988 | S. cerevisiae deletion strains, locus YLL041C, strain sdh2, stronger effect = lower value 0.995 | S. cerevisiae deletion strains, locus YLR027C, strain aat2, stronger effect = lower value 0.993 | S. cerevisiae deletion strains, locus YLR039C, strain RIC1, stronger effect = lower value 1.04 | S. cerevisiae deletion strains, locus YLR058C, strain SHM2, stronger effect = lower value 1.01 | S. cerevisiae deletion strains, locus YLR102C, strain apc9, stronger effect = lower value 1.03 | S. cerevisiae deletion strains, locus YLR221C, strain rsa3, stronger effect = lower value 0.989 | S. cerevisiae deletion strains, locus YLR258W, strain gsy2, stronger effect = lower value 0.994 | S. cerevisiae deletion strains, locus YLR262C, strain YPT6 (second series), stronger effect = lower value 0.996 | S. cerevisiae deletion strains, locus YLR262C, strain YPT6, stronger effect = lower value 1.08 | S. cerevisiae deletion strains, locus YLR268W, strain sec22, stronger effect = lower value 1.02 | S. cerevisiae deletion strains, locus YLR320W, strain mms22, stronger effect = lower value 0.991 | S. cerevisiae deletion strains, locus YLR330W, strain CHS5, stronger effect = lower value 1.01 | S. cerevisiae deletion strains, locus YLR342W, strain FKS1 (second series), stronger effect = lower value 1.03 | S. cerevisiae deletion strains, locus YLR342W, strain FKS1, stronger effect = lower value 1 | S. cerevisiae deletion strains, locus YLR357W, strain rsc2, stronger effect = lower value 0.989 | S. cerevisiae deletion strains, locus YLR370C, strain arc18, stronger effect = lower value 0.994 | S. cerevisiae deletion strains, locus YLR371W, strain rom2, stronger effect = lower value 1.03 | S. cerevisiae deletion strains, locus YLR384C, strain iki3, stronger effect = lower value 0.997 | S. cerevisiae deletion strains, locus YLR418C, strain cdc73, stronger effect = lower value 1.06 | S. cerevisiae deletion strains, locus YML016C, strain PPZ1, stronger effect = lower value 1.01 | S. cerevisiae deletion strains, locus YML032C, strain rad52, stronger effect = lower value 1.04 | S. cerevisiae deletion strains, locus YML120C, strain ndi1, stronger effect = lower value 0.989 | S. cerevisiae deletion strains, locus YML124C, strain tub3, stronger effect = lower value 1.02 | S. cerevisiae deletion strains, locus YMR058W, strain fet3, stronger effect = lower value 0.999 | S. cerevisiae deletion strains, locus YMR078C, strain ctf18, stronger effect = lower value 1.02 | S. cerevisiae deletion strains, locus YMR125W, strain sto1, stronger effect = lower value 0.993 | S. cerevisiae deletion strains, locus YMR129W, stronger effect = lower value 0.996 | S. cerevisiae deletion strains, locus YMR205C, strain PFK2, stronger effect = lower value 0.984 | S. cerevisiae deletion strains, locus YMR223W, strain ubp8, stronger effect = lower value 1.03 | S. cerevisiae deletion strains, locus YMR231W, strain pep5, stronger effect = lower value 0.992 | S. cerevisiae deletion strains, locus YMR263W, strain SAP30, stronger effect = lower value 1.01 | S. cerevisiae deletion strains, locus YMR307W, strain GAS1, stronger effect = lower value 1.04 | S. cerevisiae deletion strains, locus YNL067W, strain RPL9B, stronger effect = lower value 1.02 | S. cerevisiae deletion strains, locus YNL071W, strain lat1, stronger effect = lower value 1.01 | S. cerevisiae deletion strains, locus YNL128W, strain TEP1, stronger effect = lower value 1.02 | S. cerevisiae deletion strains, locus YNL153C, strain GIM3, stronger effect = lower value 0.993 | S. cerevisiae deletion strains, locus YNL209W, strain ssb2, stronger effect = lower value 1 | S. cerevisiae deletion strains, locus YNL233W, strain BNI4, stronger effect = lower value 1.03 | S. cerevisiae deletion strains, locus YNL248C, strain rpa49, stronger effect = lower value 0.989 | S. cerevisiae deletion strains, locus YNL250W, strain rad50, stronger effect = lower value 1.02 | S. cerevisiae deletion strains, locus YNL271C, strain bni1, stronger effect = lower value 1.02 | S. cerevisiae deletion strains, locus YNL298W, strain CLA4, stronger effect = lower value 1.04 | S. cerevisiae deletion strains, locus YNL307C, strain MCK1, stronger effect = lower value 1.03 | S. cerevisiae deletion strains, locus YNL322C, strain KRE1 (second series), stronger effect = lower value 0.994 | S. cerevisiae deletion strains, locus YNL322C, strain KRE1, stronger effect = lower value 1.01 | S. cerevisiae deletion strains, locus YNR049C, strain mso1, stronger effect = lower value 0.993 | S. cerevisiae deletion strains, locus YNR052C, strain pop2, stronger effect = lower value 1.03 | S. cerevisiae deletion strains, locus YOL006C, strain TOP1, stronger effect = lower value 1.08 | S. cerevisiae deletion strains, locus YOL012C, strain htz1 1.3 | S. cerevisiae deletion strains, locus YOL147C, strain pex11, stronger effect = lower value 1.02 | S. cerevisiae deletion strains, locus YOR001W, strain rrp6, stronger effect = lower value 0.993 | S. cerevisiae deletion strains, locus YOR061W, strain CKA2, stronger effect = lower value 1.01 | S. cerevisiae deletion strains, locus YOR069W, strain VPS5, stronger effect = lower value 1.01 | S. cerevisiae deletion strains, locus YOR070C, strain gyp1, stronger effect = lower value 1 | S. cerevisiae deletion strains, locus YOR080W, strain dia2, stronger effect = lower value 0.996 | S. cerevisiae deletion strains, locus YOR083W, strain WHI5, stronger effect = lower value 0.998 | S. cerevisiae deletion strains, locus YOR106W, strain vam3, stronger effect = lower value 0.994 | S. cerevisiae deletion strains, locus YOR136W, strain idh2, stronger effect = lower value 1.02 | S. cerevisiae deletion strains, locus YOR144C, strain elg1, stronger effect = lower value 1.02 | S. cerevisiae deletion strains, locus YOR184W, strain ser1, stronger effect = lower value 1.03 | S. cerevisiae deletion strains, locus YOR265W, strain rbl2, stronger effect = lower value 0.992 | S. cerevisiae deletion strains, locus YOR270C, strain vph1, stronger effect = lower value 1.01 | S. cerevisiae deletion strains, locus YOR290C, strain snf2, stronger effect = lower value 1 | S. cerevisiae deletion strains, locus YOR316C, strain cot1, stronger effect = lower value 1.03 | S. cerevisiae deletion strains, locus YPL051W, strain arl3, stronger effect = lower value 0.993 | S. cerevisiae deletion strains, locus YPL055C, strain LGE1, stronger effect = lower value 1.03 | S. cerevisiae deletion strains, locus YPL078C, strain atp4, stronger effect = lower value 0.999 | S. cerevisiae deletion strains, locus YPL106C, strain sse1, stronger effect = lower value 0.983 | S. cerevisiae deletion strains, locus YPL240C, strain hsp82, stronger effect = lower value 0.993 | S. cerevisiae deletion strains, locus YPL241C, strain CIN2, stronger effect = lower value 1.01 | S. cerevisiae deletion strains, locus YPR119W, strain clb2, stronger effect = lower value 1.01 | S. cerevisiae deletion strains, locus YPR141C, strain kar3, stronger effect = lower value 1.03 | S. cerevisiae deletion strains, locus YPR163C, strain tif3, stronger effect = lower value 1.02 | S. cerevisiae deletion strains, locus YPR167C, strain met16, stronger effect = lower value 1.03 | S. cerevisiae deletion strains, strain wtn01, stronger effect = lower value 1.02 | S. cerevisiae strains, strain wild type, stronger effect = lower value 1.01
